Bioassay records deposited in PubChem by National Center for Advancing Translational Sciences (NCATS).
SMN2 splice enh: enhancers of SMN2 splice variant expression; HEK293 SMN2-luciferase splicing reporter, luminescence, 30-36 h; Potency, µM (top dose mostly 46.1 µM), for inactives: at the highest dose activity change, positive = activation, most hits filed as activators; hit rate 2.8% among 210,000; AID 1458; also: % of control where 0% means no effect; nearly all actives have a fitted effect of over 55% in size
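HEK293 cells carry an SMN2 […]–luciferase reporter in which exon 7 inclusion puts luciferase in frame. Cells were plated 10-12 h before compound addition, then incubated 30-36 h at 37C. ONE-Glo luminescence was read; sodium butyrate at 4.5 mM final served as control.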
ELG1 genotoxic: genotoxicity induction in ELG1-luciferase HEK293T cells | HEK293T ELG1-luciferase reporter, luminescence, 16 h | hit rate 1.3% among 330,000 | AID 504466 | Potency, µM (titrated, usually from 46 µM), for the others: at the highest dose activity change, positive = activation, usual class: activators; also: % of control where 0% means no effect; nearly all actives have a fitted effect of over 60% in size
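HEK293T cells expressing luciferase-tagged ELG1 were exposed to compound or DMSO vehicle for 16 hr at 37 °C and 5% CO2. Luciferase activity was then measured with ONE-Glo after 30 min at room temperature.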
Rab9 prom act: Rab9 promoter activation | Huh7 Rab9 promoter-luciferase reporter, luminescence, 24 h | Potency, µM (top dose mostly 9.22 µM), for inactives: at the top dose activation, negative = inhibition, hits mostly activators | hit rate 2.8% among 320,000 | AID 485297; also: % of control where 0% means no effect; nearly all actives have a fitted effect of over 60% in size
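Huh7 reporter line, Rab9 promoter upstream of luciferase. Compound exposure 24 h at 37 °C in reduced-serum medium with 10% FBS. Read-out: luminescence.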
KinaseGlo FLuc: blocks Kinase-Glo luciferase, a counter-screen artifact; Q27757; Kinase-Glo luciferase, ATP luminescence, 8 min; hit rate 0.28% among 200,000; AID 1379; Potency, µM (top dose mostly 38.3 µM), inactives show top-dose activity change, negative = inhibition, most hits filed as inhibitors; also: % is scaled to controls: 0 for no effect and ±100 for the full control effect; nearly all actives have a fitted effect of over 60% in size
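Compounds were added to a substrate mix at pH 7.2 (50 mM imidazole, 10 uM ATP, within the enzyme's linear range), followed by Kinase-Glo detection reagent; luminescence was measured after 8 minutes at ambient temperature.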
FLuc counter: counter-screen for miR-21 project: firefly luciferase inhibitors or activators. P08659. hit rate 6.9% among 360,000. Potency, µM (top dose mostly 57.5 µM), for the others: top-dose activity change, negative = inhibition, most hits filed as inhibitors. purified FLuc, Km substrates, luminescence inhibition;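 also: plate controls were vehicle for no effect and reference inhibitor for full effect; nearly all actives have a fitted effect of over 55% in size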
Target sequence (P08659 whole entry, looked up): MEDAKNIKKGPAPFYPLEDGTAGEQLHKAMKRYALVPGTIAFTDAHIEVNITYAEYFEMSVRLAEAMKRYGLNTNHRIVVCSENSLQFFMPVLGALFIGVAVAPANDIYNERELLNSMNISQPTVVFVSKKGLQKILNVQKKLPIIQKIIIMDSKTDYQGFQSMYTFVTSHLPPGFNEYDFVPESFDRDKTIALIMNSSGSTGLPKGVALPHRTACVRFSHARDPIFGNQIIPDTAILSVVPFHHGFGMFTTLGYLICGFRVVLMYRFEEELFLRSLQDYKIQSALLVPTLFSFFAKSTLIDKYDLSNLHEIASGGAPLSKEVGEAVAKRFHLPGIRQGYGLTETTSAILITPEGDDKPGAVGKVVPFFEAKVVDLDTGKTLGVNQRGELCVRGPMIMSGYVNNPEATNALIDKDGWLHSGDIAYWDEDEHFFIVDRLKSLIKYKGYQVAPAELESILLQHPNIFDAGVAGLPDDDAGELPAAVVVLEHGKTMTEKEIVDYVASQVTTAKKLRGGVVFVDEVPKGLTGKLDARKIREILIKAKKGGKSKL
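Purified P. pyralis luciferase, 10 nM final, with Km-level 10 uM D-luciferin and 10 uM ATP in 50 mM Tris acetate pH 7.5, 10 mM Mg acetate, 0.01% Tween-20, 0.05% BSA; 6-point qHTS titration about 60 µM downward; luminescence read.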
NPC1 prom act: NPC1 promoter activation | Huh7 NPC1 promoter luciferase reporter, 24 h | Potency, µM (highest dose often 9.22 µM), for inactives: at the highest dose activation, usual class: activators | hit rate 2.4% among 320,000; also: % of control where 0% means no effect; nearly all actives have a fitted effect of over 60% in size
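Stable NPC1-promoter luciferase Huh7 line; cpd (DMSO) 24 h, 37 °C, 5% CO2; Amplite luciferase reagent 10 min RT; luminescence readout. qHTS format.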
Starred values were filed as active, the others as inactive; ? = inconclusive; . = no result shown; [ ] = remark or other dose. Only some compounds are listed: those with a hit (about 7.3% of all), similar ones and a draw of the others. Calls follow the shape of the dose curve; as a rule, active = well fitted curve in the direction sought with a large enough effect; inconclusive = small, poorly fitted or top-dose-only effect, or another doubt; inactive = no such curve, though single readings can be large; an effect the other way counts as inactive or inconclusive. Potency is read from the fitted curve at half-maximal effect.

SMILES	SMN2 splice enh	ELG1 genotoxic	Rab9 prom act	KinaseGlo FLuc	FLuc counter	NPC1 prom act
COc1ccc(-c2nnc(-c3cccnc3)o2)cc1	?	?	?	1%	?	?
c1ccc2c(c1)nnn1c3ccccc3nc21	-49%	1.6µM*	25%	13µM*	4.8µM*	1.1µM*
O=C(N=Nc1c(O)[nH]c2ccccc12)c1ccco1	.	?	2µM*	10µM*	5.4µM*	3.5µM*
Fc1cccc(Nc2ncnc3sccc23)c1	.	0%	?	.	-18%	0%
O=C(c1ccc(-c2ccccc2Cl)o1)N1CCN(S(=O)(=O)c2cccs2)CC1	.	0%	?	.	11µM*	?
COc1cc2c(cc1OC)-c1cc(Nc3ccc4c(c3)OCCO4)nc(=O)n1CC2	0%	?	-10%	-14%	15µM*	-1%
C=CCn1c(C)cc(C(=O)Cn2ncc(Cl)c(Cl)c2=O)c1C	?	-15%	-25%	-4%	5.4µM*	-16%
CN(C)c1ccc(NC(=O)CN2CCN(CC(=O)Nc3ccc(Br)cc3)CC2)cc1	.	.	.	.	-15%	.
Cc1ccc(Cn2c(C(=O)O)c(CNCc3ccc(OC(C)C)cc3)c3ccc(C)cc32)cc1	.	.	.	.	0%	.
Cc1ccc(SCC(=O)Nc2cccc(NC(=O)c3ccco3)c2)cc1	-15%	-3%	4%	0%	19µM*	-1%
COc1ccc(C(C(=O)NC(C)(C)C)N(C(=O)CCC(=O)Nc2cc(C)on2)c2cccc(F)c2)cc1 (configuration not stated)	.	5%	-3%	.	0%	-5%
COc1ccc(OC)c(CNC(=O)C2CCN(S(=O)(=O)c3cn(C)cn3)CC2)c1	.	.	.	.	3%	.
COc1ccc(NC(=O)c2ccco2)cc1NC(=O)c1cccs1	4.5µM*	1%	-6%	3%	-13%	-1%
O=C(Nc1cccc(-c2nc3ccccc3o2)c1)c1cccnc1	-35%	-6%	-1%	2%	?	-1%
C[C@@H](NC(=O)CN(c1ccccc1)S(=O)(=O)N(C)C)c1ccccc1	-11%	.	.	.	-1%	.
CCOC(=O)c1cccc(C(=O)Nc2nc3ccc(OC)cc3s2)n1	11µM*	-6%	1.6µM*	-2%	0.48µM*	2.2µM*
Cc1ccc(-n2nc3ccc(NC(=O)c4ccco4)cc3n2)cc1	1%	15µM*	?	-1%	9.5µM*	19%
COc1ccccc1CN1CC2(CCN(C(=O)c3ccncc3)CC2)C1	-13%	.	.	-1%	.	.
O=c1c(Cl)c(N2CCCCC2)cnn1-c1nc2ccccc2[nH]1	-63%	?	0.11µM*	1.6µM*	0.38µM*	?
CC(=O)/C=C(\C)Nc1ccc(-c2cnc(-c3ccccc3)o2)cc1	4µM*	2µM*	0.45µM*	-27%	1.9µM*	1µM*
Cc1ccsc1/C=C1/SC(N2CCOCC2)=NC1=O	?	20%	24%	?	21µM*	21%
Nc1ccccc1SSc1ccccc1N	.	10%	6%[1.84 µM]	.	11µM*	0%
CN1CCN(C(=O)c2ccc(COc3ccc(Cl)cc3Cl)cc2)CC1	-4%	20%	1%	-2%	12µM*	-2%
CSc1nc2ccc(NC(=O)c3cccs3)cc2s1	.	17%	.	.	.	.
CCCCOc1ccc(S(=O)(=O)Nc2ccc(-c3ccc(N4CCCCCC4)nn3)cc2)cc1	.	.	.	.	-4%	.
SMILES	SMN2 splice enh	ELG1 genotoxic	Rab9 prom act	KinaseGlo FLuc	FLuc counter	NPC1 prom act
CCCCc1ccc(NC(=O)CC(C)C)cc1	?	?	?	-6%	19µM*	?
CCN1CCN(c2cc(C)c3cc(NC(=O)/C=C/c4ccc(OCCC(C)C)cc4)ccc3n2)CC1	4%	.	.	.	-1%	.
COc1ccc(/C=C/c2nc(C#N)c(N3CCCCC3)o2)cc1OC	-8%	.	.	.	?	.
O=C(Nc1ccc(N2CCOCC2)c(Cl)c1)c1ccc2c(c1)OCCO2	.	-1%	6%	-1%	?	0%
Cc1ccc(-c2nc(-c3ccncc3)no2)cc1	.	3.7µM*	1µM*	.	1.7µM*	0.89µM*
O=C(CC1N=C2c3ccccc3N=C(SCc3cccc(Cl)c3)N2C1=O)NCCc1ccccc1 (configuration not stated)	.	.	.	.	-11%	.
CCn1c(SCC(=O)Nc2ccc3c(c2)OCCO3)nnc1C1CC1	.	1%	-3%	.	15µM*	-3%
Cc1cc(C)c(S(=O)(=O)Nc2cc(SCC(=O)O)c(O)c3ccccc23)cc1C	-115%	-10%	5%	-2%	?	8%
COc1cc(OC)c(NC(=O)Cn2c(=O)oc3cc(S(=O)(=O)N4CCCC4)ccc32)cc1Cl	.	.	.	.	-11%	.
Cc1ccc(/C(C#N)=C\c2ccc(N3CCOCC3)o2)cc1	13µM*	18µM*	3.2µM*	-1%	24µM*	4µM*
C=CCc1cccc(C=Nc2cccn3cc(-c4ccccc4)nc23)c1O	25µM*	?	?	-8%	-17%	?
CCOC(=O)N1CCN(C(=O)CSc2ccc(-c3ccc(OC)cc3)nn2)CC1	-16%	0%	-6%	-3%	11µM*	1%
O=C(Nc1ccc(Cl)cc1C(=O)Nc1ccncc1)c1ccco1	32µM*	-12%	8%	-4%	-17%	2%
COc1ccc(/C=C2\C(=O)ON=C2c2cccc([N+](=O)[O-])c2)cc1	9%	1%	-3%	-5%	24µM*	-4%
COC(=O)N1C(/C=C/c2ccc3c(c2)OCO3)=Cc2ccccc2C1CC(C)=O (configuration not stated)	-4%[9.22 µM]	.	.	-5%[7.66 µM]	.	.
O=C(Nc1cc(F)c(Br)cc1F)c1ccc(Cl)cc1	.	?	1.8µM*	.	2.7µM*	2.2µM*
O=c1oc(Nc2cccc(Cl)c2)nc2ccccc12	11µM*	13µM*	0.79µM*	-4%	-25%	2.8µM*
O=C(O)c1cn(-c2ccccc2)nc1-c1ccc(F)cc1	.	0%[9.26 µM]	1%	.	?	-2%
O=C(N/N=C/c1cccs1)c1cccc2cc[nH]c12	-18%	-8%	?	0%	24µM*	?
O=C(NCc1ccc(F)cc1)c1cnc(N2CCOCC2)c2ccccc12	.	.	.	.	5%	.
Cc1c(CCC(=O)NCCC(=O)O)c(=O)oc2cc3occ(-c4ccccc4)c3cc12	.	4%	3%	.	-18%	-2%
CCN1CCN(C(=O)c2ccc3c(c2)N(Cc2cc(C)ccc2C)C(=O)c2ccccc2S3=O)CC1 (configuration not stated)	6%	.	.	.	-4%	.
O=C(CSc1nnc(Nc2ccccc2)s1)NC1CCCC1	.	-1%	.	.	.	.
O=c1[nH]c(SCc2c(F)cccc2Cl)nc2c1CCC2	.	.	.	.	-9%	.
COc1ccc(OC)c2sc(N3CCc4ccccc4C3)nc12	3%	7%	24%	1%	12µM*	-1%
COc1cccc(C(=O)/C=C/Nc2ccc(S(=O)(=O)Nc3ncccn3)cc2)c1	12%	1%	-1%	0%	?	1%
COc1ccccc1C(=O)Nc1ccc(C(=O)OCc2cc(=O)n3ccsc3n2)cc1	.	.	.	.	-1%	.
COc1ccccc1C(=O)Nc1ccc(Br)cc1C	.	10%	?	0%	17µM*	?
